Assay outcomes as filed in PubChem BioAssay.
Keap1 Nrf2 FP – Keap1-Nrf2 protein-protein interaction inhibitors, primary screen, biochemical, fluorescence polarization, single point; Kelch-like ECH-associated protein 1 (Homo sapiens), Q14145; Keap1 Kelch-Nrf2 peptide fluorescence polarization, 1536-well; inhibition, % at 9.4 µM; 340,000 tested, 0.15% active; AID 504523, 2011; in the data active = inhibition above about 12%;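 note: human Keap1 Kelch domain with fluorescein labeled Nrf2 9mer peptide probe; 0% = neutral control wells and 100% = peptide positive control; higher means more block of Keap1 binding to Nrf2 peptide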
cardiac RTF act – cardiac RTF calcium sensitivity activators, primary screen, biochemical, IANBD-TnC fluorescence, EC20 calcium; 340,000 tested, 0.24% active; IANBD-labeled TnC RTF fluorescence at EC20 calcium; 0% EC20 calcium, 100% full calcium; AID 493008, 2010; activation, % at 7.2 µM;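 active = activation above the mean over all tested compounds plus 3 SD, cut at about 30% in these data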;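 note: rise in fluorescence read as greater calcium sensitivity of cardiac thin filaments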
C-LANA FP – inhibitors of KSHV C-LANA binding to DNA, primary screen, biochemical, fluorescence polarization, FAM-LBS DNA, MBP-C-LANA, single point; Kaposi's sarcoma herpesvirus LANA C-terminal domain (residues 932-1162) DNA binding; 340,000 tested, 0.078% active; inhibition, % at 9 µM;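 active = highest replicate inhibition at or above 60% at 9 µM, even if other replicates fall short; inactive = all replicates below 60% inhibition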;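 note: 0% = neutral control wells and 100% = 4 µM acridine orange control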
E coli Lon inh – inhibitors of E. coli Lon protease, primary screen, biochemical, fluorescence polarization. P0A9M0. purified E. coli Lon protease. inhibition, % at 7.94 µM. 360,000 tested, 0.42% active. AID 602123, 2011; in the data active = inhibition above about 13%, passing the limit was not always enough;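 note: 0% = enzyme with probe and DMSO and 100% = no enzyme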
Target sequence (P0A9M0 whole entry, looked up): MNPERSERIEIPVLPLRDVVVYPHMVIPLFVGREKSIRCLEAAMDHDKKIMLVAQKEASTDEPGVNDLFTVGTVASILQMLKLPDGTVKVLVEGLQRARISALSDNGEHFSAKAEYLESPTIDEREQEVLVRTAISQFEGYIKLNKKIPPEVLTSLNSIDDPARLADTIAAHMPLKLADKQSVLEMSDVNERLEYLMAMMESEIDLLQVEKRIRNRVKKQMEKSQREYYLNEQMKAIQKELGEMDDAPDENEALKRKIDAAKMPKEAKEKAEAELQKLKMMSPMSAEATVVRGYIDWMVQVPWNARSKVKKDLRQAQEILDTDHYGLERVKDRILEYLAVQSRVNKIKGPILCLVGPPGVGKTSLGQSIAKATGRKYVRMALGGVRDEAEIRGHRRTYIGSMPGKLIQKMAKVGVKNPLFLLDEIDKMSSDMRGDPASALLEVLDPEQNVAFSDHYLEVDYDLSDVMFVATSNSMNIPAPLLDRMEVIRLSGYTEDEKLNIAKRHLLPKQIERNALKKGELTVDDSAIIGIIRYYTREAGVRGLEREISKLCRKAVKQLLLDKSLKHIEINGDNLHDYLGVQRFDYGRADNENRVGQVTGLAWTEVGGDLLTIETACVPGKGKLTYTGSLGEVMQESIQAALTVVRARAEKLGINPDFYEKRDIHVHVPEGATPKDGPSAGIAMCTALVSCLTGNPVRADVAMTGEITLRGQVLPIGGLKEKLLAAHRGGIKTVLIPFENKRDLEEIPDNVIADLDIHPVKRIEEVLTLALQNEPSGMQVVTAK
RTF Ca sens inh – cardiac RTF calcium sensitivity inhibitors, primary screen, biochemical, IANBD-TnC fluorescence, EC70 calcium | IANBD-labeled cardiac RTF, Ca2+ fluorescence | inhibition, % at 7.15 µM | 340,000 tested, 0.12% active | AID 493244, 2011;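 active = inhibition above the mean inhibition of all tested compounds plus 3 SD, cut at about 17% in these data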;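 note: assay run at fixed EC70 calcium of 1.6 mM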
E coli Lon conf – E. coli Lon protease inhibitor retest, confirmation, biochemical, fluorescence polarization; shares compounds with E coli Lon inh; purified E. coli Lon; inhibition, % at 7.94 µM; 1,400 tested, 31% active; AID 602230, 2012; in the data active = inhibition above about 16%;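 note: 0% = enzyme with probe and DMSO and 100% = no enzyme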
Starred values were filed as active, the others as inactive. In the library only some 0.82% were active in any assay of this set; here they are far more common.

What do the screens show for `CN1OC[C@@H]2CN(Cc3cc(Cl)cc(Cl)c3)[C@H](c3cccc(-c4ccc(C#N)cc4)c3)C[C@@H]21`?
E coli Lon inh: -3.3

How did O=C1OC(Nc2cc(Br)cc3cccnc23)c2ccccc21 (stereo not given) do in these assays?
Keap1 Nrf2 FP: -0.8; cardiac RTF act: -0.4; C-LANA FP: 1.3; E coli Lon inh: 42.4*; RTF Ca sens inh: -1.9; E coli Lon conf: -3.8

How did COc1ccc(S(=O)(=O)Cc2ccc(C(=O)NC3CCCCC3)o2)cc1 do in these assays?
Keap1 Nrf2 FP: -3.4; cardiac RTF act: -3.5; C-LANA FP: 1.4; E coli Lon inh: 26.8*; RTF Ca sens inh: -4.7; E coli Lon conf: -8.3

How did Cc1cccc(N2C(=O)c3cccc4cccc(c34)C2=O)c1 do in these assays?
Keap1 Nrf2 FP: -3.9; cardiac RTF act: -1.4; C-LANA FP: -2.2; E coli Lon inh: -2.9; RTF Ca sens inh: -5.8

How did CN1c2ccccc2N(C)C1(C)c1ccccc1 do in these assays?
Keap1 Nrf2 FP: 5.3; cardiac RTF act: 5.1; C-LANA FP: 10.5; E coli Lon inh: 38.3*; RTF Ca sens inh: -16.0; E coli Lon conf: 2.7

How did CCCNC(=S)Nc1ccc2nc(-c3ccccn3)c(-c3ccccn3)nc2c1 do in these assays?
Keap1 Nrf2 FP: -5.5; cardiac RTF act: 5.2; C-LANA FP: 1.9; E coli Lon inh: 18.8*; RTF Ca sens inh: -4.4; E coli Lon conf: -3.1

Results for COc1ccc(NC(=O)CN(C)C(=O)/C=C/c2ccc(OCc3ccccc3)cc2)cc1 ?
Keap1 Nrf2 FP: 0.3; cardiac RTF act: 0.2; C-LANA FP: -1.3; E coli Lon inh: 19.2*; RTF Ca sens inh: -3.3; E coli Lon conf: -7.7

What do the screens show for `Cn1c(SCC(=O)NCC2CCCO2)nc2c(c1=O)SCC2` (stereo not given)?
Keap1 Nrf2 FP: 1.0; cardiac RTF act: 5.6; C-LANA FP: -0.5; E coli Lon inh: 52.0*; RTF Ca sens inh: -8.8; E coli Lon conf: 0.7

How did CCN1CCC(NCCc2ccc(F)cc2)CC1 do in these assays?
Keap1 Nrf2 FP: -0.9; cardiac RTF act: -1.7; C-LANA FP: -2.4; E coli Lon inh: -1.3; RTF Ca sens inh: -0.1

How did COc1ccc(C(=O)NCCn2ccc3ccccc32)cc1OC do in these assays?
Keap1 Nrf2 FP: -1.0; cardiac RTF act: 4.2; C-LANA FP: 1.9; E coli Lon inh: 0.0; RTF Ca sens inh: -1.7

How did CN(/N=C/c1ccc(N(C)C)cc1)C1=NS(=O)(=O)c2ccccc21 do in these assays?
Keap1 Nrf2 FP: -6.3; cardiac RTF act: 61.4*; C-LANA FP: -0.9; E coli Lon inh: 47.1*; RTF Ca sens inh: -11.9; E coli Lon conf: inactive

Results for C[C@@H]1O[C@H](CCc2cccc(Cl)c2)CC2=C1C(=O)OC(C)(C)O2 ?
E coli Lon inh: 0.5

What do the screens show for `COc1cc(NC(=O)Nc2nnc([C@H]3C[C@H](O)[C@@H](CO)O3)s2)cc(OC)c1OC`?
E coli Lon inh: -3.7

Results for N#CC1=C(N)Oc2cc(N)ccc2C1c1cccnc1 (stereo not given) ?
Keap1 Nrf2 FP: -9.8; cardiac RTF act: 7.2; C-LANA FP: -0.3; E coli Lon inh: 5.3; RTF Ca sens inh: -6.8

Results for Cc1ccc(C(=O)C2C(=O)C3CCC2C3)cc1 (stereo not given) ?
E coli Lon inh: -15.3

What do the screens show for `CC1C2(C)OC(=N)C(C#N)(C(C)O2)C1(C#N)C#N` (stereo not given)?
Keap1 Nrf2 FP: 7.9; cardiac RTF act: 17.1; C-LANA FP: 29.7; E coli Lon inh: 21.9*; RTF Ca sens inh: -13.1; E coli Lon conf: 35.5*

How did Cc1ccc([C@H]2N[C@]3(CCCN(Cc4ccc(Br)cc4)C3=O)[C@H]3C(=O)N(C)C(=O)[C@@H]23)cc1 do in these assays?
E coli Lon inh: 9.2

What do the screens show for `O=C(Nc1ccc(S(=O)(=O)Nc2ncccn2)cc1)c1ccc(Br)s1`?
Keap1 Nrf2 FP: 0.9; cardiac RTF act: -3.6; C-LANA FP: 2.2; E coli Lon inh: 27.7*; RTF Ca sens inh: 1.1; E coli Lon conf: 34.2*

Results for COc1ccc(CNC(NC(=O)c2ccccc2)(C(F)(F)F)C(F)(F)F)cc1 ?
Keap1 Nrf2 FP: -3.8; cardiac RTF act: 4.3; C-LANA FP: -1.3; E coli Lon inh: 29.6*; RTF Ca sens inh: -11.5; E coli Lon conf: 3.0

What do the screens show for `CCOc1ccc(CCN2C(=S)N([C@@H](Cc3ccc(O)cc3)CN3CCC[C@@H]3CN3C(=S)NC[C@@H]3CC(C)C)C[C@@H]2Cc2ccc(O)cc2)cc1`?
E coli Lon inh: 2.3

Results for Clc1ccc(N2O[C@H]3C=C[C@@H]2C3)nc1 ?
E coli Lon inh: 61.0*; E coli Lon conf: 128.8*

What do the screens show for `COc1ccc(NC(=O)CNC(c2ccccc2)c2ccccc2)cc1Cl`?
Keap1 Nrf2 FP: inconclusive; cardiac RTF act: -4.2; C-LANA FP: 1.7; E coli Lon inh: 18.1*; RTF Ca sens inh: 5.7; E coli Lon conf: -8.2

What do the screens show for `CCN(c1c(C)n(C)n(-c2ccccc2)c1=O)S(C)(=O)=O`?
Keap1 Nrf2 FP: 0.7; cardiac RTF act: 0.0; C-LANA FP: 0.4; E coli Lon inh: 69.0*; RTF Ca sens inh: -18.4; E coli Lon conf: -21.6

How did O=C(OCc1c(F)cccc1Cl)c1cc([N+](=O)[O-])ccc1N1CCOCC1 do in these assays?
Keap1 Nrf2 FP: -3.8; cardiac RTF act: 0.0; C-LANA FP: 1.4; E coli Lon inh: -3.6; RTF Ca sens inh: -20.8

Results for COc1cccc(/C=N/NC(=O)c2ccc(=O)n(C)c2)c1OC ?
Keap1 Nrf2 FP: 2.3; cardiac RTF act: 0.3; C-LANA FP: -1.2; E coli Lon inh: 22.4*; RTF Ca sens inh: -3.5; E coli Lon conf: 3.6

Results for COc1ccccc1-c1cnc2c(c1)C(=O)N([C@@H](C)CO)C[C@@H](C)[C@H](CN(C)C(=O)c1cccnc1)O2 ?
E coli Lon inh: -2.3

How did NC(=O)c1c(NC(=O)CSc2nnc(Cc3ccccc3)n2Cc2ccco2)sc2c1CCC2 do in these assays?
Keap1 Nrf2 FP: 2.4; cardiac RTF act: 6.5; C-LANA FP: -0.3; E coli Lon inh: 22.2*; RTF Ca sens inh: -4.8; E coli Lon conf: -5.7

What do the screens show for `O=S(=O)(Nc1ncccn1)c1ccc(Nc2ncnc3ccccc23)cc1`?
Keap1 Nrf2 FP: 3.0; cardiac RTF act: 3.1; C-LANA FP: 0.1; E coli Lon inh: 19.6*; RTF Ca sens inh: 2.4; E coli Lon conf: 80.6*

What do the screens show for `O=C1c2cccc3cccc(c23)C(=O)N1OS(=O)(=O)c1ccc(Br)cc1`?
Keap1 Nrf2 FP: 2.1; cardiac RTF act: -2.8; C-LANA FP: -3.6; E coli Lon inh: -1.3; RTF Ca sens inh: 3.2

How did COc1ccc(OC)c(NC(=O)C2(C)CCN2C(=O)Cc2ccc(Cl)cc2Cl)c1 (stereo not given) do in these assays?
E coli Lon inh: 0.4
